This passage reports z-score results from PubChem BioAssay.

Unmarked numbers belong to inactive results.

A short description of the assay: E. coli acrAB mutant growth effects, primary screen, E. coli filamentation inducers, strain DRC39, OD650, 48 h (AID 1179).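 Further: screen aims at cell division blockers that make cells filament.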 As to conditions: E. coli DRC39 delta-acrAB growth, higher = more signal, called active from +8 up or from −8 down.
With `C#CCN1[C@@H](Cc2ccc(O)cc2)C(=O)O[C@H](Cc2ccccc2)[C@@H]1/C=C/C1CC1`, the z-score was 0.665.
Turning to `CCCCCCCCCCC(O)C1C=CC2C(=O)NC(=O)C2N1Nc1ccc(Cl)cc1Cl` (stereo not given), the z-score is -1.27.
As to `O=C(NCc1ccccc1)[C@@H]1c2ccccc2C(=O)N(C2Cc3ccccc3C2)[C@H]1c1ccc(CO)cc1`, the z-score is -0.15.
As for `CN(C)CCCCCCNC(=O)[C@@H]1C[C@@H]2C(=O)N3CCC[C@H]3C(=O)N2[C@@H]1c1ccc(O)cc1`, the z-score is 1.64.
The same measure for `N#Cc1ccc(C(O)C2C=CC3C(=O)N(c4ccccc4)C(=O)C3N2Nc2ccccc2F)cc1` (stereo not given): 0.692; for `COc1ccc([Si](C)(C)[C@@H]2[C@@H](CC(=O)N3Cc4ccccc4C[C@H]3CO)O[C@]3(C(=O)N(Cc4cccc(N5CCC5=O)c4)c4ccccc43)[C@H]2C)cc1`: -0.0051; for `CS(=O)(=O)CCOC(=O)C1=CC(CCCO)=CC(C2CC2)N(Cc2cc3c(cc2Br)OCO3)C=C1C(=O)OCCS(C)(=O)=O` (stereo not given): 0.892.
As to `NC(=O)N1C(=O)C2C(C1=O)C1C=C(CCCO)C2C(C2CC2)N1Cc1cc2c(cc1Br)OCO2` (stereo not given), the z-score is -0.562.
On to `O=C1OCCC=C[C@H]2OC34C=CCN(CCN5CCOCC5)C(=O)[C@H]3N(CCCCCO)C(=O)[C@@H]4C12` (stereo not given in full), for which the z-score is 0.732.
Turning to `CC(CO)N1C(=O)[C@@H]2C3C(=O)OCCC/C=C\[C@H]3OC23C=CCN(CCN2CCOCC2)C(=O)[C@@H]13` (stereo not given in full), the z-score was 0.685.
On to `CCCCCCc1nc(-c2ccc(-c3ccc(Cl)c(Cl)c3)o2)c(C)c2c1[Si](C(C)C)(C(C)C)OC2`, for which the z-score is -0.616.
The same measure for `CCOc1cc(C(O)C2C=CC3C(=O)N(c4ccccc4)C(=O)C3N2Nc2ccc(C(C)C)cc2)ccc1O` (stereo not given): -1.34; for `CCOC(=O)C1=C[C@@H](C(C)C)N(S(=O)(=O)c2ccc(C)cc2)[C@H]1c1ccccc1F`: 0.0503.
For the compound `COc1cc2c(cc1O)C(c1cccs1)N(Cc1cccc(OC(F)(F)F)c1)CC2` (stereo not given), the z-score was 1.14.
The same measure for `C=CCN1C(=O)[C@]2(Cc3ccccc3)N=C(c3ccc(OCCCO)cc3)O[C@@H]2c2ccccc21`: 0.884.
Turning to `COc1ccc([Si](C)(C)[C@@H]2[C@@H](CCn3cc(CCO)nn3)O[C@]3(C(=O)N(Cc4cccc(N5C(=O)c6cccc7cccc5c67)c4)c4ccccc43)[C@H]2C)cc1`, the z-score is -0.831.
The same measure for `C=CCN(Cc1ccccc1)C(=O)C(c1cccs1)N(C(=O)/C=C\C(=O)O)c1ccc(CCOCCO)cc1` (stereo not given): 0.651; for `COC(=O)c1c2oc(c1C(=O)OC)C(=O)NC1(CCCCC1)c1cn(nn1)C[C@H](Cc1ccccc1)NC(=O)N[C@H](CO)CC2`: 1.66.
As for `CC(=O)NCCCC[C@@H]1NC(=O)[C@H]2C[C@@H](C(=O)NCCCCCNC(=O)CS)[C@@H](c3ccc(O)cc3)N2C1=O`, the z-score was -0.574.
For the compound `COCCCNC(=O)[C@@]1(CCS(=O)(=O)c2ccccc2)N=C(c2ccc(OCCCO)cc2)O[C@H]1c1ccccc1N=[N+]=[N-]`, the z-score was 0.863.
With `COc1ccc(NN2C(C(O)c3ccc(N(C)C)cc3)C=CC3C(=O)N(C4CCCCC4)C(=O)C32)cc1` (stereo not given), the z-score was -0.224.
As for `[N-]=[N+]=NCc1ccccc1[C@@H]1OC(c2ccc(OCCCO)cc2)=N[C@]1(CCS(=O)(=O)c1ccccc1)C(=O)N1CCCCC1`, the z-score was -0.213.
Consider `COC(=O)C[C@H]1O[C@@H](CCc2ccccc2)[C@@H](C)[C@@H]1[Si](C)(C)c1ccc(OC)cc1`, for which the z-score is -1.12.
Take `CN1C(=O)C2C=CC(C(O)c3ccccc3)N(N3CCCCC3)C2C1=O` (stereo not given): the z-score is -1.4.
Take `COC(=O)[C@@]1(Cc2ccc(OC)cc2)[C@H]2c3cc(C(=O)N4CCCC4)n(CCSCCO)c3C[C@H]2CN1C(=O)c1ccccc1`: the z-score was -0.739.
With `COC(=O)c1c(CC[C@@H](CO)NC(=O)NCCc2c[nH]c3ccccc23)oc(C(=O)Cc2ccccc2)c1C(=O)OC`, the z-score is 0.733.
The same measure for `O[C@@H](Cc1ccccc1)[C@@H](/C=C/C1CC1)NCc1cccc(Cl)c1`: -0.957.
Take `CN1CCC(CCCO)=CC1c1cccs1` (stereo not given): the z-score is 0.0999.
Consider `CO[C@H]1O[C@H](CO)[C@@H](OC(=O)Nc2ccc(Br)cc2)[C@@H]2OC(=O)[C@H](Cc3cccc(Br)c3)C/C=C/C[C@@H](Cc3cccc(Br)c3)C(=O)O[C@@H]12`, for which the z-score is 0.69.
On to `COCC(=C=CC[C@@H](O)c1ccc(OCCO)cc1)C[C@@H](O)c1ccccn1`, for which the z-score is 0.0639.
For `COC(=O)[C@@]1(Cc2ccc(OC)cc2)[C@H]2c3cc(C(=O)N(C)C)n(Cc4ccc(C(F)(F)F)nc4)c3C[C@H]2CN1C(=O)c1ccccc1`, the z-score is -0.18.
Turning to `COCCCNC(=O)[C@@H]1c2ccccc2C(=O)N(Cc2ccccc2OC)[C@H]1c1ccc(CO)cc1`, the z-score was 0.261.
For the compound `O=C1O[C@@H](c2ccccc2)[C@@H](c2ccccc2)N2[C@@H](c3ccc(OCCO)cc3)[C@]3(C(=O)Nc4ccc(C#CCCO)cc43)[C@@H](C(=O)NC[C@H](O)c3ccccc3)[C@H]12`, the z-score was 1.
Turning to `O=C(O)[C@H]1C[C@H]2C(=O)N3CCC[C@H]3C(=O)N2[C@H]1c1ccc(O)cc1`, the z-score is 0.715.
The same measure for `[N-]=[N+]=NCc1ccccc1C[C@@]1(C(=O)NCC(O)CO)N=C(c2ccc(OCCCO)cc2)O[C@@H]1c1ccccc1` (stereo not given in full): 0.322.
